High-throughput results as filed in PubChem BioAssay.
A selection: hits, their analogues and other compounds. The true share with any hit is near 2.3%.
Nrf2 ARE act: qHTS of Nrf2 Activators; AREc32 ARE-luciferase reporter (MCF7-derived line), luminescence, 24 h; Potency, µM (top dose mostly 46.1 µM), without a hit: at the top dose activation, actives largely listed as activators; hit rate 0.31% among 410,000; AID 624171, 2012; note: % of control where 0% means no effect; nearly all actives have a fitted effect of over 65% in size
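Reporter line AREc32 (ARE-Fluc), seeded overnight in OPTI-MEM with 5% FBS; compound pin-transferred, 24 hr at 37 deg C, 5% CO2; luminescent read-out.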
Rango dissoc inh: qHTS Assay for Inhibitors of RanGTP induced Rango (Ran-regulated importin-beta cargo) - Importin beta complex dissociation. Snurportin-1 (Homo sapiens) + GTP-binding nuclear protein Ran (Homo sapiens) + Importin …. Biochemical FRET Rango-importin beta, RanGTP-induced dissociation. Potency, µM (doses to about 46.1 µM), inactives show top-dose activity change, negative = inhibition. hit rate 0.071% among 340,000. AID 540253, 2011; calls by dose curve; note: % of control where 0% means no effect; nearly all actives have a fitted effect of over 45% in size
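Two FRET readings bracket the reaction: one 5 min after compound meets Rango–importin beta, another 45 min after RanGTP-RCC1 (0.6 uM Ran, 0.2 uM RCC1, 2 mM GTP) is added. Only the second defines inhibition.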
A549 tox-1: Nrf2 qHTS screen for inhibitors: counterscreen for cytotoxicity; A549 ARE-Fluc cells, CellTiter-Fluor viability, 18-24 h; Potency, µM (highest dose often 46 µM), inactives show at the highest dose activity change, negative = cytotoxicity, usual class: inhibitors; hit rate 0.16% among 390,000; note: % is set by controls: 0 for no effect and ±100 for the full control effect
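Cytotoxicity counterscreen: CellTiter-Fluor fluorescence was measured in A549 ARE_Fluc cells after 18-24 h of compound exposure in a concentration series. The subsequent BugLite luminescent read reports ARE-luciferase activity.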
Rango complex inh: qHTS Assay for Inhibitors of Rango (Ran-regulated importin-beta cargo) - Importin beta complex formation; Importin subunit beta-1 (Homo sapiens), Q14974; Rango CFP/YFP FRET sensor + importin beta, 45 min; Potency, µM (top dose mostly 92.2 µM), for inactives: at the top dose inhibition of complex formation; hit rate 0.031% among 340,000; AID 540263, 2011; calls by dose curve;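 note: 0% = DMSO wells and 100% = buffer wells lacking importin beta; nearly all actives have a fitted effect of over 15% in size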
Target sequence (Q14974 whole entry, looked up): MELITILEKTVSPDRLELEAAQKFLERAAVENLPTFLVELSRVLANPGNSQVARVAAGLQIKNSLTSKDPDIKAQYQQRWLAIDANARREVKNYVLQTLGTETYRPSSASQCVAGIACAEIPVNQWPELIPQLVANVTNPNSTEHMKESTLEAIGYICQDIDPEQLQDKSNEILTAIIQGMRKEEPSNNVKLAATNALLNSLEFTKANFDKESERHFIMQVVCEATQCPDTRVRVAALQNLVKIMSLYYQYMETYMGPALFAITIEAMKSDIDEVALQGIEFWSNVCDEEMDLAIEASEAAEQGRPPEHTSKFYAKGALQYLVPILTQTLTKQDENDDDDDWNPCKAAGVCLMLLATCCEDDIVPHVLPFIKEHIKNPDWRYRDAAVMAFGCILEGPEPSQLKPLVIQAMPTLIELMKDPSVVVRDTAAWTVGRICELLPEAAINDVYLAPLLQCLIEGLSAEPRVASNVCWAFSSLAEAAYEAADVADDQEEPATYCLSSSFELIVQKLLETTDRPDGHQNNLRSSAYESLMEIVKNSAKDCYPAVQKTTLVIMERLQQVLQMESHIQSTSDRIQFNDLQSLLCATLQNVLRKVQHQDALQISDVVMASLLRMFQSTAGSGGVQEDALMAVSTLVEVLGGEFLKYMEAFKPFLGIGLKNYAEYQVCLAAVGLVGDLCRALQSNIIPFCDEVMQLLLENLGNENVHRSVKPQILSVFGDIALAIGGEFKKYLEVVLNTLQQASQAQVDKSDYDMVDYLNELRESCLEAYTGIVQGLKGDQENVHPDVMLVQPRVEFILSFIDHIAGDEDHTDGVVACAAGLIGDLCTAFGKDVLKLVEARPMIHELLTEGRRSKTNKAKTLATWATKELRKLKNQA
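FRET biosensor (snurportin 1 IBB flanked by EYFP and cerulean), 50 nM, with compound 5 min, then 0.125 microM importin beta in PBS, 1 mM DTT, 0.02% Tween-20, 0.1% BSA. CFP/YFP ratio read after 45 min at room temperature; pre-read flags interference.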
Nrf2 inh: Nrf2 qHTS screen for inhibitors. A549 ARE-Fluc reporter, luciferase luminescence, 18-24 h. Potency, µM (series often up to 46 µM), for the others: at the highest dose activity change, negative = inhibition, most hits filed as inhibitors. hit rate 2.1% among 360,000. AID 504444, 2011; note: % is set by controls: 0 for no effect and ±100 for the full control effect; nearly all actives have a fitted effect of over 60% in size
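Nrf2 function is reported as luminescence of an ARE-controlled luciferase in A549 cells. Compounds were tested at several concentrations, and a CellTiter-Fluor read on the same wells flagged cytotoxicity.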
FLuc enzyme inh: Nrf2 qHTS screen for inhibitors: Purified Fluc Biochemical Counterscreen for Hit Validation. shares compounds with Nrf2 inh. purified firefly luciferase, luminescence inhibition. Potency, µM (highest dose often 57.5 µM), for the others: at the top dose activity change, negative = inhibition, actives largely listed as inhibitors. hit rate 4% among 1,400. AID 720522, 2013; note: % is set by controls: 0 for no effect and ±100 for the full control effect; nearly all actives have a fitted effect of over 65% in size
A549 tox-2: Nrf2 qHTS screen for inhibitors: A549 ARE-Fluc Cytotoxicity Counterscreen for Hit Validation; shares compounds with Nrf2 inh; A549 ARE-Fluc cells, cytotoxicity counterscreen; Potency, µM (titrated, usually from 46.1 µM), for the others: at the highest dose activity change, negative = cytotoxicity, hits mostly inhibitors; hit rate 2% among 1,400;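 note: cells exposed to compounds for 18 to 24 hours; % is set by controls: 0 for no effect and ±100 for the full control effect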
ARE-Fluc inh: Nrf2 qHTS screen for inhibitors: Nrf2 A549 ARE-Fluc Confirmation Assay for Hit Validation. shares compounds with Nrf2 inh. A549 ARE-firefly luciferase reporter, luminescence. Potency, µM (highest dose often 46.1 µM), for the others: top-dose activity change, negative = inhibition, most hits filed as inhibitors. hit rate 74% among 1,400; note: % is set by controls: 0 for no effect and ±100 for the full control effect; nearly all actives have a fitted effect of over 65% in size
* marks the source's active call; other numbers are inactive results; ? = inconclusive; / = no result shown; ! = a repeat was not active; [ ] = another dose, or the depositor's remark. Unless noted, calls come from the whole dose curve; as a rule, active = well fitted curve in the direction sought with a large enough effect; inconclusive = small, poorly fitted or top-dose-only effect, or another doubt; inactive = no such curve, though single readings can be large; an effect the other way counts as inactive or inconclusive. Potency is the fitted concentration of half-maximal effect.

SMILES	Nrf2 ARE act	Rango dissoc inh	A549 tox-1	Rango complex inh	Nrf2 inh	FLuc enzyme inh	A549 tox-2	ARE-Fluc inh
CCOc1ccccc1C(=O)N1CCCCC1CCN1CCOCC1 (centres undefined)	0.3%	/	9.0%	/	8.7%	/	/	/
CCOC(=O)c1cc2c(=O)n3ccccc3nc2n(CCOC)c1=NC(=O)c1c(-c2c(F)cccc2Cl)noc1C	0.4%	?	-19.9%	?	6.51µM*!	0.1%	-17.3%	?
Cc1cc(C)c(NC(=S)NC(NC(=O)c2ccccc2)C(Cl)(Cl)Cl)c(C)c1 (centres undefined)	7.0%	-3.9%	-12.7%	0.7%	?	/	/	/
CCc1ccccc1NC(=O)Cn1c(C(=O)OC)cc2oc(C)cc21	-0.5%	/	-8.1%	/	-12.9%	/	/	/
CC1CC2C3CCC4=CC(=O)C=CC4(C)C3(F)C(O)CC2(C)C1(O)C(=O)CO (centres undefined)	0.4%	-13.3%	-11.9%	-0.2%	?	/	/	/
COCCCn1c(=O)c2sccc2n(Cc2cccc(C)c2)c1=O	0.3%	11.9%	-0.8%	-5.3%	-18.4%	/	/	/
Cc1ccc(OCC(=O)Nc2ccc(Cl)c(-c3nc4ncccc4o3)c2)c(C)c1	0.8%	/	-2.7%	/	/	/	/	/
CSc1nc2nc3c(cc2c(=O)n1-c1ccccc1C)CCCC3	0.1%	-20.3%	?	-1.5%	5.8µM*	1.0%	-22.4%	/
O=C(NC1CCN(Cc2ccccc2)CC1)c1ccc2c(c1)[nH]c(=O)n2Cc1ccc(F)cc1	6.9%	-7.4%	?	-0.5%	4.61µM*	0.5%	-15.5%	9.2µM*
COc1ccc(NC(=O)CCSc2nc(-c3ccco3)cc(C(F)(F)F)n2)cc1OC	1.1%	/	-9.6%	/	-8.5%	/	/	/
CCc1cccc(NC(=O)Cn2c(=O)n(CC(=O)NCCc3ccccc3)c(=O)c3ccccc32)c1	0.1%	/	12.0%	/	-11.4%	/	/	/
Cc1ccc(NS(=O)(=O)c2ccc(C(=O)NC3CCN(Cc4ccccc4)CC3)cc2)cc1	4.6%	5.0%	?	1.6%	5.8µM*	2.1%	-23.8%	7.31µM*
Oc1c(C(Nc2nccs2)c2ccc(C(F)(F)F)cc2)ccc2cccnc12 (centres undefined)	0.1%	-10.9%	-10.4%	3.8%	4.61µM*	-11.2%	-23.2%	5.8µM*
CC(C)C(c1nnnn1C1CCCC1)N(C)C1CCCCC1 (centres undefined)	-0.7%	-15.5%	6.4%	-3.1%	14.1%	/	/	/
Nc1ccc(-c2cc3ccccc3c(=O)o2)cc1	6.0%	?	-0.6%	?	?	1.51µM*	-3.4%	2.31µM*
Cc1cc(C)c2c(N)c3cccc(C)c3nc2n1	-2.3%	?	-9.3%	?	7.31µM*	-12.3%	-1.7%	3.26µM*
Cc1ccc(NS(=O)(=O)c2ccc(C(=O)N3CCCCCC3)cc2)cc1	0.1%	-10.8%	3.0%	-2.9%	?	/	/	/
Cc1sc2cc3c(c(C(=O)c4ccccc4)[n+]2c1C)-c1cccc2cccc-3c12	0.1%	?	?	?	?	/	/	/
CCCCCCCCn1ccc(=N)cc1	-1.6%	5.8%	0.1%	2.0%	-23.0%	/	/	/
CCc1cc(C(=O)NC2CCCc3c2cnn3-c2cccc(C)c2C)n(C)n1 (centres undefined)	1.3%	3.1%	?	2.5%	0.184µM*	0.9%	-3.4%	0.082µM*
O=C1OC[C@H](Cc2ccc3c(c2)OCO3)/C1=C\c1ccc2c(c1)OCO2	0.4%	-8.2%	5.2%	0.9%	?	/	/	/
COc1ccc(/C=C/C(=O)Nc2cccc(S(=O)(=O)N3CCOCC3)c2)cc1OC	5.4%	-7.8%	3.1%	-5.5%	?	/	/	/
COc1ccc(OC2CCN(S(=O)(=O)c3ccccc3)CC2)cc1	0.4%	9.6%	3.3%	2.5%	-12.8%	/	/	/
CCOc1cc(S(=O)(=O)NCc2ccncc2)ccc1Cl	-0.2%[9.22 µM]	4.4%	-10.5%	?	1.03µM*	-1.4%	-0.6%	1.3µM*
Cc1ccc(C(=O)NNC(=O)CCCN2C(=O)/C(=C/c3ccccc3Cl)SC2=S)cc1	-1.4%	-9.6%	?	1.0%	9.2µM*	?	-4.1%	?
SMILES	Nrf2 ARE act	Rango dissoc inh	A549 tox-1	Rango complex inh	Nrf2 inh	FLuc enzyme inh	A549 tox-2	ARE-Fluc inh
Cc1cccc(-n2ncc3c2CCCC3NC(=O)C2(C(N)=O)CC2)c1C (centres undefined)	-0.9%	-0.8%	-8.2%	2.6%	2.31µM*	-1.9%	-4.9%	3.66µM*
COc1cc(NC(=O)c2cccs2)c(OC)cc1NC(=O)CCC(=O)Nc1ccc2ncccc2c1	0.5%	-5.7%	-2.8%	?	5.8µM*	-13.0%	1.6%	-10.8%
Cc1cc(C)c(CN2CCN(C(=O)Cn3cnc4c(OCc5ccccc5)ncnc43)CC2)c(C)c1	1.1%	10.8%	-13.9%	13.9%	3.66µM*	1.7%	-11.1%	6.51µM*
O=C(COC(=O)/C=C/c1ccc(OC(F)F)cc1)NC1CCCCCC1	0.5%	7.8%	-1.3%	-2.9%	12.2%	/	/	/
CC(=O)Nc1ccc(C(=O)CN2C(=O)CSC2=O)cc1	5.7%	-4.1%	-5.5%	?	6.7%	/	/	/
CCCCOC(=O)c1ccc(NC(=O)c2cnc3ccc(C)cn3c2=O)cc1	-0.4%	/	0.2%	/	-2.4%	/	/	/
COc1ccc(NC(=O)CSc2nc(-c3ccc(OC)c(OC)c3)[nH]c2-c2ccc(C)cc2)cc1	8.5%	/	-11.3%	/	-4.4%	/	/	/
Cc1cccc(/C=C/c2cccs2)n1	/	/	/	/	/	-0.8%	-25.8%	2.59µM*
CN(C)c1ccc(/C=C/c2ccc3c4ccccc4ccc3[n+]2-c2ccccc2)cc1	-3.0%	-5.1%	10.3µM*	?	3.66µM*	?	7.31µM*	2.91µM*
Cc1ccc(/C=C2/SC(=S)N(CCCC(=O)Nc3ccc(O)cc3)C2=O)cc1	2.5%	1.7%	?	2.3%	9.2µM*	?	?	13µM*
